Experimental data reported in article PMC12136788.
Where a chain is given by its changes, count along the chain named. Whole data set: some 5,800 sequences, median “enrichment r” near 0.54, cut for the highest 2% near 16. The sample as a whole holds a higher share of the highest values than the screen did.

B1: chr18:35263486:35263657:-|CDS|ENSG00000186814|control|control|control (ssRNA)
RNA: GGGAGUUCUACAGUCCGACGAUCGGAAAUGACAUCCACAGGAGCACUGAAGUCUCUGUCUCUGAAUAGCCCGGUGCAGCCCUUAGAGAACCAGUGCAAGACUGAGACUCAGGAGUCCCAGGCUUUCCAGGAGAGAGGUGAGAACAACAGAGGAUUGAGCAUCA
B2: chr17:5489330:5489445:+|CDS|ENSG00000167842|unk|FALSE|unique (ssRNA)
RNA: GGGAGUUCUACAGUCCGACGAUCACGUUGACUUUCUUUGAUGAGCUUCAUAAUGUUGGCAGAGAUCAUGGGACUAGUGAUUUUAGGGAGAGUUUAGUAUCCCUGGUUCAGAACUCCAGAAAACUACAGAACAUUAGAGACAAUCAACAGAGGAUUGAGCAUCA
B3: chr4:138169334:138169435:-|3pUTR|ENSG00000151012|msi1|FALSE|unique (ssRNA)
RNA: GGGAGUUCUACAGUCCGACGAUCCCAUUUCACGCAGAAAAAAAGUCAGCCAGUAAUUAAGAAAAAAAGUGAUGGAGAUUAAGUAGUAUUUUGGCUUAUUUUUAGGACUCAUCAUGAGAAGACACAGUUCCUUUAAUCAGGAAACAACAGAGGAUUGAGCAUCA
B4: chrX:155122998:155123099:+|3pUTR|ENSG00000185515|unk|FALSE|unique (ssRNA)
RNA: GGGAGUUCUACAGUCCGACGAUCCUACAUACACACAAAUGAAUGCAUGUAAAAUCUGGUGAUACUGAAUAAAGUCUGUGGUCUAGAUAGCAGUAUAAUAUUAUUGUCAAUGUCUUGGAUGUGAAGUUGUGCUAUAGUUACAAACAACAGAGGAUUGAGCAUCA
B5: chr4:138169334:138169435:-|3pUTR|ENSG00000151012|msi1|total|mutant (ssRNA)
RNA: B3 RNA with U83C, A84C, U102C, A103C
B6: chr13:79312715:79312816:-|3pUTR|ENSG00000139746|unk|total|mutant (ssRNA)
RNA: GGGAGUUCUACAGUCCGACGAUCCCUUGUGAUUUAUUAUAAUGCCGCAGCAUACUUAUAAAAGUGGUCUGUGCUGAGUCAGACCGAGAGCCCAGCCCAUCCGAAACACAUCAUAAUUUAAGAAUAUGAUGCAGAAUGCCCUUACAACAGAGGAUUGAGCAUCA
B7: chr13:79312715:79312816:-|3pUTR|ENSG00000139746|unk|FALSE|unique (ssRNA)
RNA: B6 RNA with C44U, C45A, C83U, C84A, C100U, C101A

target: MSI1 full-length (mouse, UniProt Q61474 1-362); assay: nsRBNS (natural sequence RNA bind-n-seq); RBNS binding buffer (assumed for nsRBNS): 25 mM Tris pH 7.5, 150 mM KCl, 3 mM MgCl2, 0.01% Triton X-100, 500 ug/ml BSA, 20 U/ml SUPERase-In, 4 C; UNK is unkempt and MSI1 is Musashi-1; names of the RNAs are library labels; protein concentration not given here; high values mean tight binding
Sequence (Q61474 whole entry): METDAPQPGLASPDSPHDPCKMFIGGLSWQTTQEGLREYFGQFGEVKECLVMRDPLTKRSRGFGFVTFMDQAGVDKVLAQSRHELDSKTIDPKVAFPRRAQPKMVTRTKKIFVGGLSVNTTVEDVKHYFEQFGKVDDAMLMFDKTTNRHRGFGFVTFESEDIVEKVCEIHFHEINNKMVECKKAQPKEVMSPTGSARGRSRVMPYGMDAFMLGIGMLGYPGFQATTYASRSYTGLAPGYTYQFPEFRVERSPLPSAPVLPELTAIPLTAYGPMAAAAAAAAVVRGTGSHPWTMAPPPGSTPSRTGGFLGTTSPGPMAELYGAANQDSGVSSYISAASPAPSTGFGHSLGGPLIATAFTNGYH

| Binder | binding signal [enrichment R] |
| --- | --- |
| B1 | 0.496 |
| B2 | 1.88 |
| B3 | 19.3 |
| B4 | 2.09 |
| B5 | 0.883 |
| B6 | 1.96 |
| B7 | 17.8 |
